We go through 53 compounds from ChEMBL document CHEMBL3988442, “University of Dundee, Small-Polar-MMV Screening Library” (2021).

The whole screen tested about 69,000 compounds, of which about 1,000 (1.4%) showed an effect of 50% or more. The list comes from a sample in which strong results are over-represented; it also holds similar structures and randomly drawn compounds.

The experiment relates to Leishmania donovani. Nature of the experiment: Leishmania intramacrophage assay. The experiment is classed as functional, organism-based. Further details: scale not given: in the data most compounds retested in dose-response had high values.

As for `CN(C)C(=O)CN1CCC2(COCc3cnc(-c4cccnc4)nc32)C1.O=C(O)C(F)(F)F.O=C(O)C(F)(F)F` (stereo not drawn), under “30.3 µM, […]”, the “Percent Effect” value is on record as 71.1%. Take `O=C(O)C(F)(F)F.c1cnc(N2CCC3(COCc4cnc(-c5cccnc5)nc43)C2)nc1` (stereo not drawn): the “Percent Effect” value (30 µM, 30.03 µM) was determined as 17.52%. Consider `CN(C)C(=O)CN1CCC2(COCc3cnc(-c4ccccc4)nc32)C1` (stereo not drawn), for which the “Percent Effect” value (30.3 µM, […]) is 31.1%. Consider `CN(C)C1CCN(C(=O)c2cccc(S(=O)(=O)NCC3(C)COC3)c2)C1` (stereo not drawn), for which the “Percent Effect” value (30.3 µM, […]) came to 28.53%. For `Cn1nccc1CN1CCCC(COc2ccccc2F)C1` (stereo not drawn), for the setting “30.3 µM, […]”, the “Percent Effect” value was 53.5%. As to `CCn1cc(CN2CCCC(COc3ccccc3F)C2)cn1` (stereo not drawn), where the note is “30.3 µM, […]”, the “Percent Effect” value is 32.99%. Take `CC(C)n1c(C2CCCN(Cc3ccnn3C)C2)nc2ccccc21` (stereo not drawn): for the setting “30 µM, 30.03 µM”, the “Percent Effect” value is reported as 7.956%. In the case of `COc1ccc(CN2Cc3[nH]nc(C(=O)N(C)C)c3C2)cc1`, the “Percent Effect” value (30.3 µM, […]) amounted to 5.856%. Consider `COc1ccc(CN(C)CCS(=O)(=O)c2ccc(Cl)cc2)cc1OC`, for which, under “30.3 µM, […]”, the “Percent Effect” value was 56.02%. On the same count and under the same terms, then `CCN(CCS(=O)(=O)c1ccc(Cl)cc1)Cc1ccc(OC)c(OC)c1`, with 54.72%; and `COc1ccc(CCN(C)CCS(=O)(=O)c2ccc(Cl)cc2)cc1OC`, with 7.861%; and `CCN(Cc1nccs1)Cc1cc(Cl)ccc1OC`, with -1.846%. Regarding `COCCN(C)Cc1ccc(OC)c(OC(F)F)c1`, the “Percent Effect” value (30 µM, 30.03 µM) was found to be 7.354%.

Turning to `COc1ccc(CCCN(C)C(=O)c2cc(Cl)c[nH]2)cc1OC`, the “Percent Effect” value (30.3 µM, […]) was 32.32%.

In the case of `Cc1cc(C)n(Cc2ccc(-c3noc(C(=O)NC[C@@H](C)O)n3)cc2)n1`, the “Percent Effect” value (30.3 µM, […]) came out at 18.71%. `O=C(O)C(F)(F)F.O=C(O)C(F)(F)F.c1cnc(N2CCC3(CCN(Cc4ccncc4)CC3)CC2)nc1`: under “30 µM, 30.03 µM”, the “Percent Effect” value is reported as 38.21%. Regarding `Cc1nccn1CC1CCCN(S(=O)(=O)c2cnn(C)c2)C1` (stereo not drawn), the “Percent Effect” value (30.3 µM, […]) is 12.01%.

As for `O=C(N1CCOCC1)N1CCOC[C@H](Oc2ccc(C(F)(F)F)cc2)C1`, the “Percent Effect” value (30.3 µM, […]) is given as -1.363%.

Take `COc1cc(Cl)cc(CN2CCCC(N3CCCC3)C2)c1OC` (stereo not drawn): the “Percent Effect” value (30.3 µM, […]) is recorded as 12.54%.

With `COc1cc(Cl)c(CN2CCC(C(N)=O)C2)cc1Cl` (stereo not drawn), under “30.3 µM, […]”, the “Percent Effect” value was 31.88%. On the same count and under the same terms, then `COc1cc(CN2CC[C@@H](N3CCCCCC3)[C@H](O)C2)cc(Cl)c1OC`, with 50.85%; and `COCCC(=O)N1CCC2(CCN(Cc3ccc(OC)c(F)c3)C2)C1` (stereo not drawn), with -20.78%; and `CC(=O)NCc1ccc(C(=O)N2CCCc3c(F)ccc(C)c32)cc1`, with 35.68%. Take `COc1cccc2c1OCC(Cc1cc(C(N)=O)ccn1)C2` (stereo not drawn): under “30.3 µM, […]”, the “Percent Effect” value worked out at 69.64%.

In the case of `CNC(=O)c1ccnc(CC2COc3c(cccc3OC)C2)c1` (stereo not drawn), where the note is “30.3 µM, […]”, the “Percent Effect” value is reported as -40.6%. `COc1cccc2c1OCC(Cc1cc(C(=O)N3CCCC3)ccn1)C2` (stereo not drawn): for the setting “30.3 µM, […]”, the “Percent Effect” value is 20.15%. `CCOc1ncccc1CNC(=O)Nc1ccccc1`: the “Percent Effect” value (30 µM) is on record as -12.58%. Turning to `COc1nn(C)cc1-c1nnc(SCc2cccnc2)n1C`, the “Percent Effect” value (30.3 µM, […]) is recorded as -1.752%.

Consider `CC(C)=CCC1(C(=O)O)CCCN(CCC(=O)NC2CC2)C1` (stereo not drawn), for which, under “30.3 µM, […]”, the “Percent Effect” value is 0.5122%. In the case of `CCN(CC)C(=O)c1nc2c(s1)CCN(Cc1cccc(OC)c1)CC2.O=C(O)C(F)(F)F`, the “Percent Effect” value (30.3 µM, […]) is reported as -7.279%. In the case of `COc1ccc(OCCN(C)c2cc(C)nc(N)n2)cc1`, the “Percent Effect” value (30.3 µM, […]) is 6.601%. With `Cc1cc(N(C)CCOc2ccccc2F)nc(N)n1`, for the setting “30.3 µM, […]”, the “Percent Effect” value was determined as 60.08%. As to `COc1ccccc1OCCN(C)c1cc(C)nc(N)n1`, the “Percent Effect” value (30.3 µM, […]) came to 6.974%.

For `Cc1nc(C2CCCN2CC(=O)Nc2cc(C(C)(C)C)nn2C)no1` (stereo not drawn), the “Percent Effect” value (30 µM) came to 12.3%. Consider `CC(C)n1cnnc1CN(C)CC1CCCNC1` (stereo not drawn), for which, where the note is “30.3 µM, […]”, the “Percent Effect” value stood at 32.72%. In the case of `Cl.N#Cc1ccc(NC(=O)C2CSCN2)cc1` (stereo not drawn), for the setting “30.3 µM, […]”, the “Percent Effect” value came to 0.03454%.

In the case of `CS(=O)(=O)NCCC1CN(Cc2ccccc2F)CCO1` (stereo not drawn), the “Percent Effect” value (30.3 µM, […]) turned out to be 18.65%. Same read-out and setting: then `OC1(Cn2ccnc2)CCN(C[C@]2(O)CCCN3CCCC[C@@H]32)CC1`, with -28.91%.

On to `O=C(NCCO)Nc1cccc(Cl)c1SC(F)F`, for which the “Percent Effect” value (30 µM, 30.03 µM) is -27.47%. Consider `CC(C(=O)Nc1cccc(Cl)c1SC(F)F)S(C)(=O)=O` (stereo not drawn), for which, for the setting “30.3 µM, […]”, the “Percent Effect” value was 58.19%. As to `CC(=O)NCCNC(=O)Nc1cccc(Cl)c1SC(F)F`, the “Percent Effect” value (30.3 µM, […]) is recorded as 17.25%.

On to `CO[C@@H]1CO[C@@]2(CCCN(Cc3nc(C)cs3)C2)C1.O=C(O)C(F)(F)F`, for which the “Percent Effect” value (30.3 µM, […]) came out at 100.6%. For the compound `Cc1nc(C2CCCNC2)cc(N(C)CCc2cn[nH]c2)n1` (stereo not drawn), the “Percent Effect” value (30.3 µM, […]) came to 29.46%.

For `O=C(NCCNc1ncccn1)N1CCCC1c1ccc(F)cc1` (stereo not drawn), the “Percent Effect” value (30.3 µM, […]) is listed as 15.04%. Regarding `Cc1nc(COC(=O)c2cccc3c2OCCO3)cs1`, for the setting “30.3 µM, […]”, the “Percent Effect” value turned out to be -13.85%. In the case of `CCn1ccnc1CN(C)c1cc(C2CCCNC2)nc(C)n1` (stereo not drawn), the “Percent Effect” value (30.3 µM, […]) was found to be -6.202%.

Take `OCc1c(Cl)ncn1-c1ccccc1`: the “Percent Effect” value (30.3 µM, […]) came to 61.75%. `CCCc1noc(C2CCN(S(=O)(=O)c3cccs3)CC2)n1`: under “30.3 µM, […]”, the “Percent Effect” value was determined as 12.47%. Turning to `Cc1cc(OCCC(=O)NCc2ccc(F)cc2)nnc1C`, where the note is “30.3 µM, […]”, the “Percent Effect” value worked out at -17.71%. Consider `Clc1ccccc1-c1cc(CNc2ncnc3c2CCNCC3)no1`, for which the “Percent Effect” value (30.3 µM, […]) worked out at 94.85%.

On to `O=C(NCCOc1ccc2c(c1)OCO2)C1CC(=O)N(CC2CC2)C1` (stereo not drawn), for which the “Percent Effect” value (30 µM, 30.03 µM) stood at 11.04%.

As for `CCS(=O)(=O)N1C[C@@H](c2ccccc2)[C@@]2(CCNC2=O)C1`, where the note is “30.3 µM, […]”, the “Percent Effect” value is 42.69%.

On to `Cc1cnccc1CNCc1ccc(OC23CCCN(CC2)C3)cc1` (stereo not drawn), for which, for the setting “30.3 µM, […]”, the “Percent Effect” value is 13.67%.
